Compounds with a hit are over-represented: about 3.1% of the library has one in this group of screens.
3CLpro inhibitor: SARS-CoV 3CLpro protease inhibition; recombinant SARS-CoV 3CLpro, quenched FRET peptide cleavage; inhibition, % at 6 µM; hit rate 0.14% among 290,000; AID 1706; in the data active = inhibition above about 12%
Mtb BioA inh: inhibitors of Mycobacterium tuberculosis BioA enzyme; purified M. tuberculosis BioA enzyme, plate reader; inhibition, % at 9.99 µM; hit rate 0.096% among 360,000; in the data active = inhibition above about 40%
GDH-TPI counter: counter-screen for M. tuberculosis FBA inhibitors: GDH-TPI coupled enzymes; hit rate 1.2% among 360,000; AID 588335; inhibition, % at 4.8 µM; GDH-TPI coupled enzyme counterscreen, NADH absorbance; in the data active = inhibition above about 30%;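 note: 0% = DMSO wells and 100% = wells lacking the enzyme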
Mtb FBA inh: Mtb fructose-bisphosphate aldolase inhibition | P9WQA3 | hit rate 2.3% among 360,000 | AID 588726 | inhibition, % at 1 µM | purified M. tuberculosis FBA, fluorescence read-out; in the data active = inhibition above about 27%;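 note: 0% = vehicle and 100% = reference inhibitor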
Target sequence (P9WQA3 whole entry, looked up): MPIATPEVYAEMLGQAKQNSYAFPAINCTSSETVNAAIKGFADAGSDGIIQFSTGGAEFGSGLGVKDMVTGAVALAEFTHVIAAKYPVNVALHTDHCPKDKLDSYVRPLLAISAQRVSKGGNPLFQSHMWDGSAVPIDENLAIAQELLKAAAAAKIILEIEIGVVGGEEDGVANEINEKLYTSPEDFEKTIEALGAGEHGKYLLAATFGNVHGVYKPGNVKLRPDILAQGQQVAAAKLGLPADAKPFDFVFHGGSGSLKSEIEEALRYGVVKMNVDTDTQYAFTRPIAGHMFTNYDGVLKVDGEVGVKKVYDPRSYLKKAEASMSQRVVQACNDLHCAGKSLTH
FadD28 binding: inhibitors of Mycobacterium tuberculosis FadD28 bisubstrate binding | FadD28 bisubstrate probe binding, fluorescence polarization | hit rate 0.22% among 360,000 | AID 588549 | inhibition, % at 12.5 µM; in the data active = inhibition above about 8.5%, passing the limit was not always enough
Numbers without * were called inactive; x = no result given; + = active, no number.

SMILES | 3CLpro inhibitor | Mtb BioA inh | GDH-TPI counter | Mtb FBA inh | FadD28 binding
O=C(C1CCCN(S(=O)(=O)c2cccc3nsnc23)C1)N1CCc2ccccc21 (configuration not stated) | 3 | 0 | 2 | 4 | -3
CCOc1cc(/C=C2\NC(=O)NC2=O)cc([N+](=O)[O-])c1O | 4 | 3 | 32* | -4 | 2
C[C@H](CO)N1C[C@H](C)[C@@H](CN(C)C(=O)CCC(F)(F)F)OCCCC[C@H](C)Oc2ccc(NC(=O)Nc3ccccc3)cc2C1=O | x | 0 | x | x | x
COc1ccc2[nH]c(C(=O)N/N=C/c3ccc(OC)c(O)c3)cc2c1 | -8 | x | 49* | 0 | -2
Cc1ccc2nc(C)c(C(=O)NN=C3CCCCCC3)n2c1 | 0 | x | 15 | 3 | -3
O=C(C[C@@H]1CC[C@@H]2[C@H](COC[C@H](O)CN2C(=O)c2cccnc2)O1)NCc1ccccc1 | x | -1 | x | x | x
CC(=O)Nc1cc2c3c(cccc3c1)-c1ccccc1-2 | x | x | 12 | 140* | -2
Cn1ccc2c(-c3ccc(CO)cc3)cc3c(c21)C1CCC3O1 (configuration not stated) | x | 2 | x | + | 2
CCCc1cc(NCC2CCCO2)n2c(nc3ccccc32)c1C#N (configuration not stated) | 1 | 0 | 15 | 192* | -3
CN1C(=O)c2cc(NS(=O)(=O)c3ccc(Cl)cc3)ccc2OC[C@@H]2O[C@@H](CC(=O)N3CCc4ccccc4C3)CC[C@H]21 | x | -5 | x | x | x
Cc1csc2ncc(C(=O)N3CCCc4ccccc43)c(=O)n12 | -1 | -3 | 37* | 6 | 0
COCCCn1c(C(=O)N2CC(C)OC(C)C2)cc2c(=O)n3ccccc3nc21 (configuration not stated) | -1 | -1 | 18 | + | -2
Cc1cc(NC(=O)Cn2c(=O)oc3ccccc32)no1 | x | -1 | -3 | 1 | -3
O=C(O)C1Nc2c(Cl)cc(Cl)c(Cl)c2C2C=CCC12 (configuration not stated) | 1 | -1 | 7 | -2 | 7
CCCCc1cc(=O)oc2cc(OS(C)(=O)=O)ccc12 | 0 | 2 | 5 | 17 | -1
CC(/C=C1\SC(=O)N(CC(=O)Nc2cccc(O)c2)C1=O)=C\c1ccccc1 | 5 | x | 33* | 2 | 4
CC(C)(C)c1cc[n+](-c2[nH]c(=O)sc2/C=N/N=C(\[O-])c2cccnc2)cc1 | 1 | 0 | 32* | -3 | -4
Cc1ccc(-c2ccc(/C=N/NC(=O)Cc3nnc(N)s3)o2)cc1Cl | 2 | 0 | 29 | 2 | -8
O=C(N=Nc1c(O)[nH]c2ccc(Br)cc12)c1ccccc1-n1cccc1 | 4 | -4 | 14 | -2 | -2
O=C(CN1C(=O)S/C(=C\C=C\c2ccccc2)C1=O)Nc1ccc(C(=O)O)cc1 | -2 | 2 | 57* | -1 | -6
CN(C)c1ccc(NC2=C([N+](=O)[O-])CS(=O)(=O)C2)cc1 | -1 | x | 34* | -2 | 1
COc1cc(Br)c(-c2sc(Nc3ccccc3)n[n+]2-c2ccc(F)cc2)cc1OC | -8 | 1 | -5 | -4 | -2
O=[N+]([O-])c1ccc(C=NNC(=S)NN=Cc2ccc([N+](=O)[O-])cc2)cc1 | x | 1 | 31* | -1 | -1
COCCN1C=C(C(=O)OC)C(c2ccccc2Cl)C(C(=O)OC)=C1 | 0 | -1 | 0 | + | -3
CCC(=O)Nc1nc2ccc([N+](=O)[O-])cc2s1 | -6 | x | 31* | 3 | -1
SMILES | 3CLpro inhibitor | Mtb BioA inh | GDH-TPI counter | Mtb FBA inh | FadD28 binding
CO[C@@H]1CN(C)C(=O)c2ccc(NC(C)=O)cc2OC[C@@H](C)N(Cc2cc(-c3ccccc3)on2)C[C@H]1C | x | 2 | x | x | x
COc1ccc(/C=C2\SC(=O)N(CC(=O)Nc3cccc(C)c3)C2=O)cc1O | 8 | -1 | 47* | -2 | 26*
c1ccc(-c2ncc(-c3ccn[nH]3)s2)cc1 | 2 | x | 15 | 139* | -1
CCN1[C@H](C(=O)NCc2ccccc2)[C@@H](CO)[C@@H]2Cn3c(ccc(-c4ccncc4)c3=O)[C@@H]21 | x | -1 | x | x | x
COC(=O)c1ccc(/C=C/c2c(-c3ccc(OC)cc3)oc3ccc(N4CCOCC4)cc23)cc1 | -3 | -1 | 0 | 13 | 0
COc1ccc(/C=N/NC(=O)c2ccc[nH]2)cc1 | -6 | 2 | 32* | -2 | -5
CCOC(=O)C(=O)/C(C#N)=C/Nc1ccccc1 | 2 | -1 | 4 | -1 | -3
C[C@@H]1CN([C@@H](C)CO)S(=O)(=O)c2ccc(C#CC3CCCC3)cc2O[C@@H]1CN(C)Cc1cncnc1 | x | 3 | x | x | x
COc1cc(/C=N/NC(=O)c2nc(-c3ccccc3)n(-c3ccccc3)n2)ccc1O | 6 | -1 | 30 | -1 | 0
C[C@H](CO)N1C[C@H](C)[C@H](CN(C)C(=O)Nc2ccccc2)Oc2ccc(NS(C)(=O)=O)cc2C1=O | x | -1 | x | x | x
Cc1noc(C)c1NC(=O)N(C)C[C@@H]1OCCCC[C@@H](C)Oc2ccc(NS(=O)(=O)c3ccc(F)cc3)cc2C(=O)N([C@H](C)CO)C[C@H]1C | x | 1 | x | x | x
CCn1c2ccc(C)cc2c2nnc(SCCN3CCOCC3)nc21 | -5 | x | 27 | -3 | -1
COc1cccc(S(=O)(=O)Nc2ccc3c(c2)[C@@H]2C[C@@H](CC(=O)N(C)C)O[C@H](CO)[C@@H]2O3)c1 | x | -3 | x | x | x
CC=Cc1ccc2n(c1=O)C[C@@H]1[C@@H](CO)[C@H](C(=O)N(C)C)N(CC3CCCCC3)[C@H]21 (mixture of isomers) | x | 0 | x | x | x
C=CCN(CC=C)c1nc2ccccc2nc1C(C#N)C(=O)OCCOC (configuration not stated) | -9 | -1 | -6 | 57* | -3
CC(C)NC(=O)N(C)C[C@@H]1Oc2ccc(NC(=O)CCC(F)(F)F)cc2CC(=O)N([C@H](C)CO)C[C@H]1C | x | 1 | x | x | x
N/C(=N\[N+](=O)[O-])N/N=C/c1ccc(O)cc1 | -2 | -1 | 37* | 0 | -1
COc1cc(C(=O)C(=O)c2ccc(OC)c(OC)c2)ccc1O | x | x | 32* | -6 | -4
CCCCCCc1cc2cc(C(N)=O)c(=N)oc2cc1O | 4 | x | x | x | x
C[C@H](CO)N1C[C@H](C)[C@H](CN(C)C)Oc2ccc(NS(=O)(=O)c3ccc(F)cc3)cc2C1=O | x | -3 | x | x | x
Nc1nnc(CC(=O)N/N=C\c2ccc(-c3cccc(Cl)c3)o2)s1 | 5 | 3 | 33* | -3 | -11
CCOC(=O)N1CCN(c2cc(NCCC(=O)O)c3c4c(onc24)-c2ccccc2C3=O)CC1 | 0 | -76 | 7 | -2 | 15*
Cc1cc2oc(=O)cc(CN3CCOCC3)c2c(C)c1Cl | 0 | 0 | -6 | 137* | -1
Cc1cccn2c(=O)c3cc(C(=O)NC4CCCC4)c(=N)n(C4CCCC4)c3nc12 | -4 | -1 | 2 | + | -5
COCCn1c(N)c(C(=O)OCc2ccccc2)c2nc3ccccc3nc21 | 0 | 2 | 0 | + | -10
SMILES | 3CLpro inhibitor | Mtb BioA inh | GDH-TPI counter | Mtb FBA inh | FadD28 binding
CC(=O)Nc1nc(-c2ccc(Cl)cc2)nc(C)c1C(C)=O | -4 | 0 | -4 | 2 | -2
CC(=O)N=c1c(C#N)cc2c(=O)n3cccc(C)c3nc2n1CCCOC(C)C | 2 | -2 | 5 | + | -3
CCc1c(C)c2cc(Cl)c(O)c(CN(C)C)c2oc1=O | -9 | x | 32* | x | 1
CCn1cc(/C=C(\NC(=O)c2ccccc2)C(=O)NCCCn2ccnc2)c2ccccc21 | x | 0 | 45* | 0 | -3
COc1ccc(N(C(=O)c2snc(C(N)=O)c2N)C(C(=O)NCc2ccccc2)c2ccc(O)cc2)cc1 (configuration not stated) | 3 | -1 | -1 | -6 | -5
CCN(CC)c1ccc(C=Nc2ccccc2C)c(O)c1 | -5 | -1 | 37* | 2 | -4
Cc1cc(=O)oc2cc(OC(=O)CCN3C(=O)c4ccccc4C3=O)ccc12 | 1 | x | 6 | + | -2
